Drawing on ChEMBL document CHEMBL3988442, “University of Dundee, Small-Polar-MMV Screening Library” (2021), this text covers Percent Effect for eleven molecules.

Molecules are shown by their SMILES. For some of these results: Measured potencies and affinities stand elsewhere.

Holding throughout (set-up): scale not given: direction of the effect not stated beside the values
Experiment [1] addresses Protein translocase subunit SecA (Escherichia coli (strain K12)) (UniProt P10408). In words: Assay to Identify E. coli SecA ATPase Inhibitors. The format is functional. To be noted: 30 µM.
Experiment [2] deals with T1, Ubiquitin-activating enzyme e1, putative (Leishmania donovani (strain BPK282A1)) (UniProt E9BSI1).
T1 sequence (whole entry): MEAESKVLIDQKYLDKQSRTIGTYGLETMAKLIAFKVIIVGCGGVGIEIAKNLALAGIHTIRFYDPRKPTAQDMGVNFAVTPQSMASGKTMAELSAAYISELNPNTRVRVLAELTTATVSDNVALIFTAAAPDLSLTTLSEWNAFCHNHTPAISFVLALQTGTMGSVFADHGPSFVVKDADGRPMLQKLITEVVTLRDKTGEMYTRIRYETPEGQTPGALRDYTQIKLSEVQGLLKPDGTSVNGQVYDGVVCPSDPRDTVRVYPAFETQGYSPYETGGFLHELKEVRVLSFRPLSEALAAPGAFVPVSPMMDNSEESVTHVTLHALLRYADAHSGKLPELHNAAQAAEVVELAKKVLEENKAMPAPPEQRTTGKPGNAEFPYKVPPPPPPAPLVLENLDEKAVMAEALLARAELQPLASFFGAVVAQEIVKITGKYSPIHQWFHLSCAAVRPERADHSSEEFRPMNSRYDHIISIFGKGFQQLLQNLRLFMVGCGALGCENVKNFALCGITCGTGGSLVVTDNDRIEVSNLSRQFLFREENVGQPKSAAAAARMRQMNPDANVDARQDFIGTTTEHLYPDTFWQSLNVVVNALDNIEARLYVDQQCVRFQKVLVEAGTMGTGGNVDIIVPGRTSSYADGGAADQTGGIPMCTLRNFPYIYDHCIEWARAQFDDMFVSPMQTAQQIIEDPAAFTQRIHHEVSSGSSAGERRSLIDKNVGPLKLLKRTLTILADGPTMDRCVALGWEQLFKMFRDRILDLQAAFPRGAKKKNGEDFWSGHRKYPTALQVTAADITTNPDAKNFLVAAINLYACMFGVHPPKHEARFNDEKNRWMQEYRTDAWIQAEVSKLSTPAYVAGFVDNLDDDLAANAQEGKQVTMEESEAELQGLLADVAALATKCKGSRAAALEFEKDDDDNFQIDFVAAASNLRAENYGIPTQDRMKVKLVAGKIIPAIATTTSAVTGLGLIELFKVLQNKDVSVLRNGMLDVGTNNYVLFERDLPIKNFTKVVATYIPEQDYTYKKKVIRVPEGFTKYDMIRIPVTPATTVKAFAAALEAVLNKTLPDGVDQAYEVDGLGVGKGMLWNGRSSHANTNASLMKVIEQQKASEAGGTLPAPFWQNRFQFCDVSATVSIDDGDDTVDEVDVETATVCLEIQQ
In words: Leishmania donovani Ubiquitin Activating Enzyme (LdE1). The experiment is classed as functional. Particulars: 30 µM.

The target in experiment [3] is AMP-activated protein kinase, AMPK (Homo sapiens) (UniProt P54646+O43741+P54619+Q9UGJ0+Q9Y478+Q13131+Q9UGI9). In words: AMP-dependent Kinase enzyme assay. An in vitro enzyme assay that detects ADP turnover that is directly proportional to AMPK activity. This uses naive AMPK that is activated during the assay with MK-8722. The experiment is classed as functional. Particulars: 30 µM.

Experiment [4] addresses Sialic acid-binding Ig-like lectin 9 (Homo sapiens) (UniProt Q9Y336). In words: Hs-Siglec9 ALPHAscreen SOP 20170721. To be noted: 10 µM.
The next experiment deals with Trypanosoma cruzi. Description: Trypanosoma cruzi phosphomannomutase and mannose-1-phosphate guanylyltransferase assay. The experiment is classed as functional. Particulars: 10 µM.
Experiment [5] addresses T2, Arginase-2, mitochondrial (Homo sapiens) (UniProt P78540).
T2 sequence (whole entry): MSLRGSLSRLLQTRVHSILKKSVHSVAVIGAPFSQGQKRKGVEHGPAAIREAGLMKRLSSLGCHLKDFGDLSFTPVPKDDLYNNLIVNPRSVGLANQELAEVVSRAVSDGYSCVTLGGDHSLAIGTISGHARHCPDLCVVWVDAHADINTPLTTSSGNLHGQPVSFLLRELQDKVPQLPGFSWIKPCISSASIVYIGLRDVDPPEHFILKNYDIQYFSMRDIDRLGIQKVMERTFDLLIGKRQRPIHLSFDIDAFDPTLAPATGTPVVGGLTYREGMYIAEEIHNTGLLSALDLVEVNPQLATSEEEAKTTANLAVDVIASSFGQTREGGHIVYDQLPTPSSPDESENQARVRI
Description: in vitro enzyme assay to detect the production of urea directly proportional to the activity of Arginase II. Further: in the data most compounds retested in dose-response had high values. To be noted: 33.3 µM. The experiment is classed as functional.

The target of experiment [6] is T3, Proteasome subunit beta (Trypanosoma cruzi) (UniProt O96673).
T3 sequence (whole entry): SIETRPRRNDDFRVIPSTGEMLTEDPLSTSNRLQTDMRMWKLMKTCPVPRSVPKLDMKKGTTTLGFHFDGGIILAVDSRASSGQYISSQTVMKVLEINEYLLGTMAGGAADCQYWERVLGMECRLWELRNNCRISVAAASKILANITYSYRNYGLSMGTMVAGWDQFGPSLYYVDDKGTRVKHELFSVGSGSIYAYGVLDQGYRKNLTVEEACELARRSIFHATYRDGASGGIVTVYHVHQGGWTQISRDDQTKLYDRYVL
In words: Trypanosoma cruzi proteasome chymotrypsin-like activity (TcProtChymo) assay. Further: in the data most compounds retested in dose-response had high values. The format is functional. Particulars: 9.37 µM.

The species entered for the next experiment is Homo sapiens. In words: To identify inhibition of the IFN signalling (Jak-Stat) pathway via expression of an eGFP reporter gene under the control of an IFN-stimulated response element (ISRE) containing MxA promoter. The format is functional. To be noted: 30 µM. (In a reporter assay the amount or activity of a reporter protein is the signal.)
Experiment [7] addresses T4, Tyrosyl-tRNA synthetase, putative (Trypanosoma cruzi (strain CL Brener)) (UniProt Q4DSP6).
T4 sequence (whole entry): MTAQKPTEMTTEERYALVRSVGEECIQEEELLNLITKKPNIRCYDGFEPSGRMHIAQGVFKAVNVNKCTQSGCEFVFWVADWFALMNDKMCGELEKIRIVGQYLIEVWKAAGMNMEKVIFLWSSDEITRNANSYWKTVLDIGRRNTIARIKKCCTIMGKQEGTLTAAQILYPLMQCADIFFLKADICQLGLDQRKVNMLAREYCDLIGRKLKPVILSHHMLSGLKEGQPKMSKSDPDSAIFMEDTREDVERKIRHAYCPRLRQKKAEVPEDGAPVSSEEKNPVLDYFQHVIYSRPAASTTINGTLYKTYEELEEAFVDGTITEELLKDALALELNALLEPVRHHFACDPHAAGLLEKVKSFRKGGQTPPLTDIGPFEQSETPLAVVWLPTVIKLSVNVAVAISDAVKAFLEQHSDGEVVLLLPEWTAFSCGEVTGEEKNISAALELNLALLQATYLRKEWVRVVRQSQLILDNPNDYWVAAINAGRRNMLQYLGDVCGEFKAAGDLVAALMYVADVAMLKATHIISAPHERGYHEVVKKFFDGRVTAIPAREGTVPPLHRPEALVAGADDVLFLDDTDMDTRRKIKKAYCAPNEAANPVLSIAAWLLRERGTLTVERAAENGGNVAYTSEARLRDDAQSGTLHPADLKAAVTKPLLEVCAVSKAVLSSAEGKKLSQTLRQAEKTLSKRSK
In words: Trypanosoma cruzi tyrosyl tRNA synthetase (TcYRS) _High Tyrosine SOP. Further: in the data most compounds retested in dose-response had high values. The format is functional. To be noted: 30 µM.

The target in experiment [8] is T4, Tyrosyl-tRNA synthetase, putative (Trypanosoma cruzi (strain CL Brener)). In words: Trypanosoma cruzi tyrosyl tRNA synthetase (TcYRS) SOP. The experiment is classed as functional. Particulars: 30 µM.
The target in experiment [9] is Chromo domain-containing protein 1 (Saccharomyces cerevisiae (strain ATCC 204508 / S288c) (Baker's yeast)) (UniProt P32657). Description: ScCHD-1 Enzyme Inhibition Assay. Further: in the data most compounds retested in dose-response had high values. The format is functional. Particulars: 30 µM.
Chain of Chromo domain-containing protein 1 (Saccharomyces cerevisiae (strain ATCC 204508 / S288c) (Baker's yeast)) (P32657 whole entry, the tested form may be a part): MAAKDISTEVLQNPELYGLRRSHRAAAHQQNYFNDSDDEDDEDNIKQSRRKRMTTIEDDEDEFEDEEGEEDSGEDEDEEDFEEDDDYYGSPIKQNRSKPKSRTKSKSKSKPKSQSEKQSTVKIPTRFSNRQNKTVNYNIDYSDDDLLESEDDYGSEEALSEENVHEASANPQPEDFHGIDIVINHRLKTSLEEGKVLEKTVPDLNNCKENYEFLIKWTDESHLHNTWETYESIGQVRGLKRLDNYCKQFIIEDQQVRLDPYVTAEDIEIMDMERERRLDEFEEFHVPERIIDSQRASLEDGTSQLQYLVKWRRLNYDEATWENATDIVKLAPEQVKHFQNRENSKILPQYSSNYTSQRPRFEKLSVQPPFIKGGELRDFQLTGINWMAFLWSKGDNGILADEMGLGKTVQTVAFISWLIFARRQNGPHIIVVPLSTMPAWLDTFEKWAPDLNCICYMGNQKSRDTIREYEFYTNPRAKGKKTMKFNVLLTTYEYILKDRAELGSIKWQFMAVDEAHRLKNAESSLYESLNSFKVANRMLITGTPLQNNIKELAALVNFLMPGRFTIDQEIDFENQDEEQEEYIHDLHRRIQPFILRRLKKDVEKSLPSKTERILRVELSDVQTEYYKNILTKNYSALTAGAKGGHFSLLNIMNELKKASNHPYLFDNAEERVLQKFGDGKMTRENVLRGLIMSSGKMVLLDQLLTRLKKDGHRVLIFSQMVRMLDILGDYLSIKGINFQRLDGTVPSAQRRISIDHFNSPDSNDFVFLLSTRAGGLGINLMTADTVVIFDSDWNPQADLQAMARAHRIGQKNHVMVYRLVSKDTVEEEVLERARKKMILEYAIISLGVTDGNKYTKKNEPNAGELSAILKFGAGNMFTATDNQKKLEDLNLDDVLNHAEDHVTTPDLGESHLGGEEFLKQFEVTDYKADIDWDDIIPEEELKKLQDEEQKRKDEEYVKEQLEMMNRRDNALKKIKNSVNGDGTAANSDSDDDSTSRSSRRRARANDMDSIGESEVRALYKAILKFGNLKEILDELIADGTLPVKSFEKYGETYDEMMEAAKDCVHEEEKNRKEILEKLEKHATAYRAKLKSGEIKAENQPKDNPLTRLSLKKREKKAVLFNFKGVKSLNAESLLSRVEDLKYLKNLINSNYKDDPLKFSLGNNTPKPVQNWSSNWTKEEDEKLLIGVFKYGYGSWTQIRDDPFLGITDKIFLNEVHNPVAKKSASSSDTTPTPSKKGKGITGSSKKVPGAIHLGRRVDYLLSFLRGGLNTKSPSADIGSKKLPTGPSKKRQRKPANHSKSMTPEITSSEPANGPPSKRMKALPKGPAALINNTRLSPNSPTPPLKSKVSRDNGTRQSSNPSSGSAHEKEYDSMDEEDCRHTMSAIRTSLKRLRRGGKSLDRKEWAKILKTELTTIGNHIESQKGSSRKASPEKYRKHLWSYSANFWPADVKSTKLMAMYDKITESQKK

Chain of Sialic acid-binding Ig-like lectin 9 (Homo sapiens) (Q9Y336 whole entry): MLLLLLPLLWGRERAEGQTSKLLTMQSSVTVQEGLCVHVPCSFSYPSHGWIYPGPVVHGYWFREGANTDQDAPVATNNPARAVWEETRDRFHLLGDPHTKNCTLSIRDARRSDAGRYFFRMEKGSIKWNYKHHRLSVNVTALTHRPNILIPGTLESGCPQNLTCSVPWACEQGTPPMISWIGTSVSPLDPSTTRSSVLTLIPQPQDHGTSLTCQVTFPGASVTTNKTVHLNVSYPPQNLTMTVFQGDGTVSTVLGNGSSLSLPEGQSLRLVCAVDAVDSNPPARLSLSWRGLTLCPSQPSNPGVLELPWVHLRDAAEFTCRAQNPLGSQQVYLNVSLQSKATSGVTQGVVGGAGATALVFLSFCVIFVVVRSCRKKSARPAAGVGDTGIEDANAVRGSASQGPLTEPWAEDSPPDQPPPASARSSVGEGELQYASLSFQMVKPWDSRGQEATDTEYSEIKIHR
Chain of Protein translocase subunit SecA (Escherichia coli (strain K12)) (P10408 whole entry): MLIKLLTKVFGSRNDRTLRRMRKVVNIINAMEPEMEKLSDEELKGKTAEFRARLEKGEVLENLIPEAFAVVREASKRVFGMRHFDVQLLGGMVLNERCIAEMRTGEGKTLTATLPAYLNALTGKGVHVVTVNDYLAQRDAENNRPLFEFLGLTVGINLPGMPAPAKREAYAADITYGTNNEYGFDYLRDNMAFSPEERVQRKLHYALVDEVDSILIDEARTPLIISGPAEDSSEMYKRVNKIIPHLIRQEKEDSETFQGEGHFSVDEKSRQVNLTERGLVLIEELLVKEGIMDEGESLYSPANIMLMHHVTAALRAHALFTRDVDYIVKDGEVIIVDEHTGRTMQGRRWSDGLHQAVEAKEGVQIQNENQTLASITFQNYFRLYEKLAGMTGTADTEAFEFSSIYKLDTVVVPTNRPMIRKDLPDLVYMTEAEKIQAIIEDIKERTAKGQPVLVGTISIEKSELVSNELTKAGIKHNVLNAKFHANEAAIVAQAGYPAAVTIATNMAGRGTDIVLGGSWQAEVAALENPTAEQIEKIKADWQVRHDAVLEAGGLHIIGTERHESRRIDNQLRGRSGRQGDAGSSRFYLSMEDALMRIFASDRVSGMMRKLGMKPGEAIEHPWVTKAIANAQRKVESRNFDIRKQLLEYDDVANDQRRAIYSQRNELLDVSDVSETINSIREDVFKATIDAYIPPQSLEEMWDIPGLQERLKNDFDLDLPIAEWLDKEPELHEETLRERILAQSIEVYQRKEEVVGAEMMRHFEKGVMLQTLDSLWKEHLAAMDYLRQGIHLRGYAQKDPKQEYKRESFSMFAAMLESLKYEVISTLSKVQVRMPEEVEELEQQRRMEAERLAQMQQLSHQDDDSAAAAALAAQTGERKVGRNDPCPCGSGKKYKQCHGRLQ

For `O=C(c1ccc(Br)o1)N1CCN(Cc2ccc(OC(F)(F)F)cc2)CC1`, the Percent Effect is -1.82% in [1]; 5.48% in [2]; 27.2% in [3]; -16.1% in experiment [4]; -1.96% in the experiment with Trypanosoma cruzi; -0.455% in experiment [5]. Also, the Percent Effect in experiment [6] is 8.87%; in the experiment filed under Homo sapiens it was 37.2%; in experiment [7], 2.15%; in experiment [8] it was 7.5%; in experiment [9], -3.29%.
Take `CCCNC(=O)c1ccc2c(c1)C(=O)N(CC(C)C)C2=O`: the Percent Effect in experiment [1] is -2.78%; in experiment [2], -8.11%; in experiment [3], 0.767%; in experiment [4] it was 5.78%; with Trypanosoma cruzi, -2.32%; in experiment [5] it was -10%. The Percent Effect in experiment [6] was 3.45%; in the experiment filed under Homo sapiens, 0.98%; in experiment [7], 0.529%; in experiment [8] it was 2.44%; in experiment [9] it was -2.46%.
Turning to `COc1cccc(N2CCN(C(=O)[C@H](O)C3CCCCC3)CC2=O)c1`, the Percent Effect in experiment [1] is -1.35%; in experiment [2], 5.41%; in experiment [3] it was 2.95%; in experiment [4], 1.44%; with Trypanosoma cruzi, 2.32%; in [5], 2.38%. The Percent Effect in experiment [6] is 21%; in the experiment filed under Homo sapiens it was 3.62%; in experiment [7], 8.99%; in [8], 17.1%; in [9], -2.64%.
Consider `COCCN1CCN(Cc2noc(C3CC3)n2)CC1C` (stereo unspecified), for which the Percent Effect in [1] was 0.0669%; in [2], 22.8%; in experiment [3], -4.5%; in [4], -13.4%; with Trypanosoma cruzi, -3.87%; in experiment [5], 1.14%. For the same molecule, the Percent Effect in [6] was 10.7%; in the experiment listed under Homo sapiens, -0.744%; in experiment [7], 1.48%; in experiment [8], 11.4%; in [9], -3.63%.
`CC(C)(C)OC(=O)CNC(=O)CCc1nnc(-c2ccsc2)o1`: the Percent Effect in [1] is -5.71%; in experiment [2] it was 5.2%; in experiment [3] it was 2.21%; in experiment [4], 5.6%; in the experiment on Trypanosoma cruzi, -0.688%; in experiment [5] it was 24.8%. The Percent Effect in experiment [6] is 16.1%; in the experiment filed under Homo sapiens, 6.67%; in experiment [7], 3.23%; in experiment [8] it was 3.7%; in [9], -0.78%.
In the case of `CC(NC(=O)c1cccs1)C(=O)NCc1ccccc1CN1CCCC1` (stereo unspecified), the Percent Effect is -4.29% in experiment [1]; 23.4% in [2]; -5.29% in [3]; 2.04% in [4]; 4.12% in the experiment on Trypanosoma cruzi; 3.2% in experiment [5]. The Percent Effect in experiment [6] is 12.5%; in the experiment filed under Homo sapiens, 5.06%; in experiment [7] it was 12.6%; in experiment [8] it was 21.9%; in [9], -11.2%.
`CCn1cc(CN2CCC(c3nnc(CN(C)C)n3CC)CC2)cn1`: the Percent Effect is 0.381% in [1]; 10.4% in experiment [2]; 3.2% in experiment [3]; 6.14% in experiment [4]; -4.03% in the experiment on Trypanosoma cruzi; -1.38% in [5]. The Percent Effect is 14% in experiment [6]; 4.82% in the experiment listed under Homo sapiens; 2.15% in [7]; 6.17% in experiment [8]; 0.0159% in [9].
Regarding `Cc1cnn(CC2CCCN2C(=O)c2cccc(CC#N)c2)c1` (stereo unspecified), the Percent Effect in experiment [1] is -3.75%; in experiment [2], 2.53%; in experiment [3], 0.139%; in [4], -0.305%; in the experiment on Trypanosoma cruzi, 8.03%; in experiment [5], 0%. Also, the Percent Effect is -0.0819% in experiment [6]; -5.56% in the experiment listed under Homo sapiens; 0.493% in [7]; 1.27% in experiment [8]; -2.19% in experiment [9].
As for `Cc1cccc(-c2noc(CN3CCCC(Cn4cncn4)C3)n2)c1` (stereo unspecified), the Percent Effect in [1] is -6.12%; in experiment [2], 20.2%; in [3] it was -9.05%; in experiment [4] it was 10.8%; with Trypanosoma cruzi, 8.59%; in [5] it was 3.04%. The Percent Effect in [6] was 5.16%; in the experiment filed under Homo sapiens, 5.05%; in experiment [7], 6.4%; in experiment [8], 21.5%; in experiment [9] it was -4.86%.
With `CCOc1cc(/C=C/c2ncc(C(=O)O)s2)cc(Cl)c1OC`, the Percent Effect is -1.71% in experiment [1]; 8.86% in experiment [2]; 6.6% in experiment [3]; 1.04% in experiment [4]; -7.28% with Trypanosoma cruzi; -4.52% in [5]. Also, the Percent Effect is 12.3% in experiment [6]; 10.1% in the experiment listed under Homo sapiens; 0% in experiment [7]; 7.59% in experiment [8]; -21.1% in experiment [9].
Turning to `O=C(NCCNc1cnccn1)N1CCN(Cc2cccnc2)CC1`, the Percent Effect was -5.13% in experiment [1]; 8.86% in experiment [2]; -3.44% in experiment [3]; -10.1% in experiment [4]; 3.38% with Trypanosoma cruzi; 1.5% in experiment [5]. The Percent Effect is 15.1% in [6]; 10.6% in the experiment listed under Homo sapiens; 7.29% in [7]; 20.2% in [8]; -33.3% in experiment [9].
